Here are results for 40 molecules from PubChem BioAssay (EPA / NIEHS).

What is called AC50 is the midpoint of the concentration-response curve, whichever way the signal moves.

The source made the active and inactive calls. Rule for the calls: active = hit-call score of the fitted dose curve at least 0.9, where 1 is the maximum; inactive = score below 0.9.

Read-out in this assay: Monocyte Chemoattractant Protein-1 (MCP1), CCL2 (gene 6347)
Kind of assay: BSK_3C_MCP1: BioMAP Diversity Plus: 3C Assay for Monocyte Chemoattractant Protein-1 (MCP1) Biomarker Activity (AID 2283017). The note with it: primary human endothelial cells (HUVEC); actives raise or lower the signal. On the procedure:
BSK_3C is a cell-based, multiplexed-readout assay that uses umbilical vein endothelium, a human vascular primary cell, with measurements taken at 24 hours after chemical dosing in a 96-well plate.BSK_3C_MCP1 is an assay component measured in the BSK_3C assay. It measures MCP-1 antibody related to regulation of gene expression using ELISA technology.Data from the assay component BSK_3C_MCP1 was analyzed into 1 assay endpoint. This assay endpoint, BSK_3C_MCP1, was analyzed with bidirectional fitting relative to DMSO as the negative control and baseline of activity. Using a type of binding reporter, gain or loss-of-signal activity can be used to understand changes in the signaling as they relate to the gene CCL2. Furthermore, this assay endpoint can be referred to as a primary readout, because this assay has produced multiple assay endpoints where this one serves a signaling function. To generalize the intended target to other relatable targets, this assay endpoint is annotated to the cytokine intended target family, where the subfamily is chemotactic factor.
The levels of cell surface (or secreted, indicated by the prefix "s") biomarker endpoints were measured by ELISA. Overt cytotoxicity to cells in confluent adherent cultures (all systems other than the BT system) was assessed by measuring total protein levels using sulforhodamine B (SRB) staining in parallel cultures at the time of biomarker measurements, indicated as SRB endpoints. For proliferation assays for adherent cell types, individual cell types are cultured at sub-confluence and relative cell numbers quantified by SRB staining at time points optimized for each system (48 h: 3C and CASM3C systems; 72 h: BT and HDF3CGF systems; 96 h: SAg system). SRB was performed by staining cells with 0.1% SRB after fixation with 10% TCA and reading wells at 560 nm.Viability and proliferation of PBMC (T cells) was quantified by Alamar Blue reduction for the SAg and BT systems. For PBMC viability (referred to as PBMC Cytotoxicity within the assay endpoint names), cells were plated (75,000/well in a 96-well plate) and then chemical samples added for 1 h before addition of activators, SEB and TSST-1 (20 ng/mL final concentration each). Cells were incubated for 90 h. Then, Alamar Blue (20 uL/well) (Invitrogen, Cat DAL1100) was added for 6 h, and the plates were read with a fluorescence microplate reader at 546/580 nm (excitation/emission). For PBMC proliferation, cells were plated and activated as above but incubated for only 16 h prior to addition of Alamar Blue. Plates were read after 6 h.
Turning to `Cc1cc(C)nc(Nc2ccccc2)n1`, the result was inactive.
With `Clc1nc(Cl)nc(Nc2ccccc2Cl)n1`, the result was inactive.
With `CCOc1nc(F)cc2nc(S(=O)(=O)Nc3c(Cl)cccc3Cl)nn12`, the AC50 is 33.2 µM (active).
Regarding `CC(C)Oc1cccc(NC(=O)c2ccccc2C(F)(F)F)c1`, the outcome was inactive.
Take `COP(=O)(OC)O/C(C)=C/C(=O)N(C)C`: the outcome was inactive.
Still for that read-out and setting: for `O=C(Nc1ccccc1-c1ccc(Cl)cc1)c1cccnc1Cl` the value was “inactive”; for `CCSC(=O)N1CCCCCC1`, “inactive”; for `CCNC(=O)NC(=O)C(C#N)=NOC`, “inactive”.
Take `Cc1ccc(N=CN(C)C=Nc2ccc(C)cc2C)c(C)c1`: the AC50 is 36 µM (active).
Regarding `CC(C)Nc1nc(Cl)nc(NC(C)C)n1`, the result was inactive.
In the case of `CCNP(=S)(OC)O/C(C)=C/C(=O)OC(C)C` (stereo not given), the outcome was inactive.
On the same count and under the same terms, next, `CCN(CC)c1nc(C)cc(OP(=S)(OC)OC)n1`: “inactive”.
Same read-out and setting: for `CCOP(=O)(OCC)Oc1nc(Cl)c(Cl)cc1Cl` the value was “inactive”.
For `C=C(C)CN(CC)c1c([N+](=O)[O-])cc(C(F)(F)F)cc1[N+](=O)[O-]`, the result was inactive.
Still for that read-out and setting: for `C=CCOC(=O)C(C)(C)OC(=O)c1cc(-n2c(=O)cc(C(F)(F)F)n(C)c2=O)ccc1Cl` the value was “inactive”.
Turning to `N#CN=C1SCCN1Cc1ccc(Cl)nc1`, the outcome was inactive.
Take `Nc1cnn(-c2ccccc2)c(=O)c1Cl`: the result was inactive.
`Clc1cccc(C(Cl)(Cl)Cl)n1`: the result was inactive.
As to `CC(C)N1C(=O)c2ccccc2NS1(=O)=O`, the outcome was inactive.
Take `Nc1c(Cl)c(Cl)nc(C(=O)O)c1Cl`: the outcome was inactive.
Regarding `N#Cc1c(Cl)cccc1Cl`, the outcome was inactive.
For `Cn1c(-c2ccccc2)cc(-c2ccccc2)[n+]1C`, the AC50 is 5.41 µM (active).
Turning to `CC1(C)C(C=C(Cl)Cl)C1C(=O)OC(C#N)c1cccc(Oc2ccccc2)c1` (stereo not given), the result was inactive.
On the same count and under the same terms, next, `COC(=O)NS(=O)(=O)c1ccc(N)cc1`: “inactive”.
Still for that read-out and setting: next, `COC(=O)NC(=S)Nc1ccccc1NC(=S)NC(=O)OC`: “inactive”; `COCC(=O)N(c1c(C)cccc1C)C(C)C(=O)OC` (stereo not given): “inactive”.
As for `CSC(=O)c1c(C(F)F)nc(C(F)(F)F)c(C(=O)SC)c1CC(C)C`, the AC50 is 31.2 µM (active).
With `CNC(=O)Oc1cccc2ccccc12`, the outcome was inactive.
Same read-out and setting: for `COC(=O)N(C(=O)N1CO[C@@]2(C(=O)OC)Cc3cc(Cl)ccc3C2=N1)c1ccc(OC(F)(F)F)cc1` the value was “inactive”.
Regarding `CO/N=C(/C1=NOCCO1)c1ccccc1Oc1ncnc(Oc2ccccc2Cl)c1F`, the AC50 was 20.1 µM (active).
For `CCCC(=NOCC)C1=C(O)CC(CC(C)SCC)CC1=O` (stereo not given), the result was inactive.
For the molecule `CC(C)=CC1C(C(=O)OCc2coc(Cc3ccccc3)c2)C1(C)C` (stereo not given), the AC50 was 10.4 µM (active).
As to `CN=C=S`, the result was inactive.
For `O=c1n(Cl)c(=O)n(Cl)c(=O)n1Cl`, the outcome was inactive.
Regarding `OC(c1ccc(Cl)cc1)(c1ccc(Cl)cc1)C(Cl)(Cl)Cl`, the AC50 was 29.3 µM (active).
Take `CC(C)(C)C(=O)C(Oc1ccc(Cl)cc1)n1cncn1` (stereo not given): the result was inactive.
For `COP(=S)(OC)Oc1ccc([N+](=O)[O-])c(C)c1`, the AC50 is 30.8 µM (active).
On to `O=P(O)(O)CCCl`, for which the outcome was inactive.
Take `CCCCOCN(C(=O)CCl)c1c(CC)cccc1CC`: the AC50 is 30.2 µM (active).
Regarding `COCC(C)N(C(=O)CCl)c1c(C)csc1C` (stereo not given), the outcome was inactive.
